Assay outcomes from PubChem.
Compounds with a hit are over-represented: about 0.82% of the library has one in this group of screens.
RTF Ca sens act: cardiac RTF calcium sensitization. P19429+P45379. IANBD-labeled TnC RTF fluorescence at EC20 calcium; 0% EC20 calcium, 100% full calcium. activation, % at 7.2 µM. 340,000 tested, 0.24% active. AID 493008;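 active = activation above the mean over all tested compounds plus 3 SD, cut at about 30% in these data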;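 note: rise in fluorescence read as greater calcium sensitivity of cardiac thin filaments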
Keap1-Nrf2 PPI: Keap1-Nrf2 (human) interaction inhibition; Keap1 Kelch-Nrf2 peptide fluorescence polarization, 1536-well; inhibition, % at 9.4 µM; 340,000 tested, 0.15% active; in the data active = inhibition above about 12%;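 note: human Keap1 Kelch domain with fluorescein labeled Nrf2 9mer peptide probe; higher means more block of Keap1 binding to Nrf2 peptide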
C-LANA FP: blocks KSHV LANA C-terminal domain binding to DNA; 340,000 tested, 0.078% active; AID 504423; MBP-C-LANA/FAM-LBS DNA binding, fluorescence polarization; inhibition, % at 9 µM;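 active = highest replicate inhibition at or above 60% at 9 µM, even if other replicates fall short; inactive = all replicates below 60% inhibition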
eLon inh: E. coli protease La inhibition; purified E. coli Lon protease, fluorescence polarization; inhibition, % at 7.94 µM; 360,000 tested, 0.42% active; AID 602123; in the data active = inhibition above about 13%, passing the limit was not always enough
Target sequence (P0A9M0 whole entry, looked up): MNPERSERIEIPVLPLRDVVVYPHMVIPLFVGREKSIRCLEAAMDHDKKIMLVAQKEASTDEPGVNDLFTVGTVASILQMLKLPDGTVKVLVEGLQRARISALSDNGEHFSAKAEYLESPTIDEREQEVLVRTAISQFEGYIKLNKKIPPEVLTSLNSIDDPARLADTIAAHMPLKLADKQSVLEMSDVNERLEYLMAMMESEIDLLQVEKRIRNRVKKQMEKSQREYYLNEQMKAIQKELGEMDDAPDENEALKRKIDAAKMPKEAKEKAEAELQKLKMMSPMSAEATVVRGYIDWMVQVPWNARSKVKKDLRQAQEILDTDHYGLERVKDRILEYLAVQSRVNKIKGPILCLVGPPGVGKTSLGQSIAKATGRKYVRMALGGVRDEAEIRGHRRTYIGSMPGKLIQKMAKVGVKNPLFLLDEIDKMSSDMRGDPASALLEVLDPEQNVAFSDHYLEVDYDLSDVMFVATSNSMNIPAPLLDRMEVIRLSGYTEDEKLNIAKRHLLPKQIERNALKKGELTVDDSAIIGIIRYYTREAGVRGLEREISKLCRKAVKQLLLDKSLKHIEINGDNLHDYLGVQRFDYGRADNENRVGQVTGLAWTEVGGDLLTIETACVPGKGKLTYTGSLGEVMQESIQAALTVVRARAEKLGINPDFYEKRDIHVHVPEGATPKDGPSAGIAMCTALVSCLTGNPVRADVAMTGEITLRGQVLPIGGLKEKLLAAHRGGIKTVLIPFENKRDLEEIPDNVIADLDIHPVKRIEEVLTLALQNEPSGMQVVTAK
Cardiac RTF inh: cardiac RTF calcium desensitization | P19429+P45379 | IANBD-labeled cardiac RTF, Ca2+ fluorescence | inhibition, % at 7.15 µM | 340,000 tested, 0.12% active | AID 493244;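 active = inhibition above the mean inhibition of all tested compounds plus 3 SD, cut at about 17% in these data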;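 note: assay run at fixed EC70 calcium of 1.6 mM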
eLon confirm: confirmation of E. coli Lon protease inhibitors; shares compounds with eLon inh; purified E. coli Lon, fluorescence polarization; inhibition, % at 7.94 µM; 1,400 tested, 31% active; AID 602230; in the data active = inhibition above about 16%
Of the large screens only hits and unclear results are named; the others gave an inactive call (follow-up assays come after a bar, where shown).

NC1=Nc2cccc3cccc1c23	eLon inh 29 | eLon confirm 17
COc1cc(-c2cc(NC=O)c3ncc(-c4ccc(C(C)=O)cc4)n3c2)ccc1O	none (no result: RTF Ca sens act, Keap1-Nrf2 PPI, C-LANA FP, Cardiac RTF inh)
O=C(NCCc1ccc(F)cc1)c1ccncc1	eLon inh 19 | eLon confirm inactive
O=C(c1cc2ccccc2o1)N1CCN(S(=O)(=O)c2ccccc2)CC1	eLon inh 19 | eLon confirm inactive
CC1CCCN(C(=O)COC(=O)CSc2ccc(C(N)=O)cc2[N+](=O)[O-])C1 (stereo not given)	none
COc1ccc(C2=CC(c3ccc(F)cc3)n3nnnc3N2)cc1 (stereo not given)	eLon inh 38 | eLon confirm inactive
CCOC(=O)[C@]12CCCC=C1N(Cc1ccc3c(c1)OCO3)C(=O)[C@H](CC(=O)NCCCN1CCCC1=O)C2	none (no result: RTF Ca sens act, Keap1-Nrf2 PPI, C-LANA FP, Cardiac RTF inh)
COc1ccc(C(O)c2nc(-c3ccccc3)cs2)cc1 (stereo not given)	none (no result: RTF Ca sens act, Keap1-Nrf2 PPI, C-LANA FP, Cardiac RTF inh)
CCC(=O)N1CCC(C)(C(=O)Nc2ccc3c(c2)OCO3)C1 (stereo not given)	none (no result: RTF Ca sens act, Keap1-Nrf2 PPI, C-LANA FP, Cardiac RTF inh)
COC1OCC(O)C(NC(=O)N(C)N=O)C1O (stereo not given)	none (no result: RTF Ca sens act, Keap1-Nrf2 PPI, C-LANA FP, Cardiac RTF inh)
COc1cccc(S(=O)(=O)N(C)C[C@H]2OCc3cnnn3CCCC(=O)N([C@@H](C)CO)C[C@@H]2C)c1	none (no result: RTF Ca sens act, Keap1-Nrf2 PPI, C-LANA FP, Cardiac RTF inh)
O=C(Oc1ccc2c3c(c(=O)oc2c1)CCCC3)c1cccs1	eLon inh 18 | eLon confirm 25
CN(C)c1ccc(C(=S)N2CCCCC2)cc1	eLon inh 46 | eLon confirm inactive
OCCCCCCNc1ccc(CCO)cc1	none (no result: RTF Ca sens act, Keap1-Nrf2 PPI, C-LANA FP, Cardiac RTF inh)
O=Cc1ccc(-c2ccccc2C(=O)O)o1	none
CCCCOC(=O)Nc1cc(C)c(Cl)cc1OC	eLon inh 34 | eLon confirm inactive
O=C1CCCC[C@@H](CO)[C@H](O)C[C@H](c2ccccc2)O1	none (no result: RTF Ca sens act, Keap1-Nrf2 PPI, C-LANA FP, Cardiac RTF inh)
COc1ccc(N2C(=O)C3CCCN3C2c2ccccc2)cc1 (stereo not given)	eLon inh 16 | eLon confirm inactive
Nc1ccn(C2OC(COC(=O)C34CC5CC(CC(C5)C3)C4)C(O)C2O)c(=O)n1 (stereo not given)	none
CC(=O)N/N=C/c1cc(C(C)C)cc(/C=N/NC(C)=O)c1O	Keap1-Nrf2 PPI inconclusive, eLon inh 69 | eLon confirm 100
COc1cccc(-n2c(Cc3cc(=O)[nH]c(=O)[nH]3)nnc2SCC(=O)NC2CCCCC2)c1	none
CCC(CC)C(=O)N(C)c1c(C)nc2c(OCc3ccc(C#N)cc3)cccn12	none (no result: RTF Ca sens act, Keap1-Nrf2 PPI, C-LANA FP, Cardiac RTF inh)
COc1ccc(C(=O)N=C2SC3CS(=O)(=O)CC3N2Cc2ccccc2)cc1OC (stereo not given)	eLon inh 16 | eLon confirm inactive
N#CC(C#N)=C1C=C2C=C(N3CCCCCC3)CCC2CC1 (stereo not given)	RTF Ca sens act active, eLon inh 151 | eLon confirm inactive
CC12CCCCN1CCCc1c2[nH]c2ccccc12 (stereo not given)	eLon inh 22 | eLon confirm inactive
Nc1nc(SCc2ccccc2)cc(SCc2ccccc2)n1	none
Cc1ccc(NC(=O)CSCc2cc(=O)n3ccsc3n2)cc1	none
O=C(CN1CCSCC1)N/N=C/c1ccc(F)c(F)c1	eLon inh 27 | eLon confirm inactive
Cn1c2c(c(=O)n(C)c1=O)CS(=O)c1ccccc1N2 (stereo not given)	none (no result: RTF Ca sens act, Keap1-Nrf2 PPI, C-LANA FP, Cardiac RTF inh)
O=C1CCC(OCc2ccccc2)CCN1[C@H](CSc1ccccc1)Cc1ccccc1 (stereo not given in full)	none (no result: RTF Ca sens act, Keap1-Nrf2 PPI, C-LANA FP, Cardiac RTF inh)
COc1ccc(-c2csc(Nc3ccc(Oc4ccccc4)cc3)n2)cc1	none (no result: RTF Ca sens act, Keap1-Nrf2 PPI, C-LANA FP, Cardiac RTF inh)
O=C1NC(=O)C2(N1)C(=O)c1cccc3cccc2c13 (stereo not given)	eLon inh active (no result: RTF Ca sens act, Keap1-Nrf2 PPI, C-LANA FP, Cardiac RTF inh) | eLon confirm active
CCOC(=O)CSc1nnc(Cc2cc(=O)[nH]c(=O)[nH]2)n1-c1ccc(Cl)cc1	eLon inh 15 | eLon confirm inactive
COc1cc(OC)c2ccc(=O)oc2c1C(CC(=O)N1CCCC1)c1ccc2c(c1)OCO2 (stereo not given)	none
COc1cccc(-n2c(Cc3cc(=O)[nH]c(=O)[nH]3)nnc2SCC(=O)N2CCCCC2)c1	eLon inh 16 | eLon confirm 23
COc1ccc([C@H]2CC(=O)C[C@@H](CCn3cc(-c4ccc(F)cc4)nn3)O2)cc1	none (no result: RTF Ca sens act, Keap1-Nrf2 PPI, C-LANA FP, Cardiac RTF inh)
O=S(=O)(c1ccccc1)N1CCN(Cc2ccccc2)CC1	none
O=c1cc(O)c2ccc(O)cc2o1	none
COc1ccc(C2C(C(=O)c3cccs3)=C(O)C(=O)N2c2cccc(C)n2)cc1 (stereo not given)	none
CCOC(=O)c1c2c(c(=S)n(-c3ccccc3)c1N)CCC2	eLon inh 24 | eLon confirm inactive
Cc1ccc2cccc(N)c2n1	eLon inh 31 | eLon confirm inactive
Cc1nc2c(OCc3ccc(OC(F)F)cc3)cccn2c1N(C)C(=O)CCC1CCCC1	none (no result: RTF Ca sens act, Keap1-Nrf2 PPI, C-LANA FP, Cardiac RTF inh)
COC(=O)c1ccccc1NC(=O)N[C@@H](C)C(=O)OC	eLon inh 16 | eLon confirm inactive
Nc1scc2c(C(=O)N/N=C/c3ccc(Cl)cc3)nn(-c3ccccc3)c(=O)c12	eLon inh 15 | eLon confirm 17
C=CCn1c(SCC(=O)Nc2sc3c(c2C#N)CCC(C)C3)nc2cc(C(=O)O)ccc2c1=O (stereo not given)	eLon inh 48 | eLon confirm inactive
C=CCOc1ccccc1CNc1cccc(F)c1	none
